Here are results for 13 compounds from PubChem BioAssay (Tox21).

Assay [1] concerns the target Progesterone receptor (Homo sapiens) (UniProt P06401). Put plainly: qHTS assay to identify small molecule agonists of the progesterone receptor (PR) signaling pathway (AID 1346784; calls by dose curve; note: nearly all actives have a fitted effect of over 30% in size). To be noted: PR-UAS-bla HEK293T, beta-lactamase FRET ratio, 16 h; series mostly up to 92.4 µM. The method in brief: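 Cells (PR-UAS-bla HEK 293T, GripTite) were plated in assay medium containing 2% charcoal-stripped FBS and incubated 6 hr. Test compounds in DMSO were added for 16 hr at 37C. FRET substrate was then loaded for 2 hr at room temperature before fluorescence reading.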
For orientation: qHTS replaces the single test concentration by a dilution series.

For assay [2] the target is unchanged. Put plainly: qHTS assay to identify small molecule antagonists of the progesterone receptor (PR) signaling pathway (AID 1346795; active = well fitted inhibition curve with a large enough effect in the signal ratio in the repeat runs, not every such curve was filed as active; the % refers to the signal ratio; note: potency is the fitted concentration of half-maximal effect). The settings on record: PR-UAS-bla HEK293T, beta-lactamase FRET ratio, 16 h; series mostly up to 92.4 µM. The method in brief: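 Antagonist mode: compounds tested against 1 nM (final) promegestone stimulation in HEK293T cells expressing PR-UAS-bla reporter, 16 hr at 37C, 5% CO2; beta-lactamase activity detected via B/G FRET substrate after 2 hr at room temperature.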

Assay [3] in a line: qHTS assay to identify small molecule antagonists of the progesterone receptor (PR) signaling pathway - cell viability counter screen (AID 1346798). Note: nearly all actives have a fitted effect of over 50% in size. To be noted: PR-UAS-bla HEK293T viability, CellTiter-Glo luminescence, 16 h; series mostly up to 92.4 µM. In short, it runs like this:
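Counter screen for cytotoxicity: viability of PR-UAS-bla HEK293T cells was measured with CellTiter-Glo luminescence following 16 hr compound exposure in the presence of R5020.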

Assay [4] is described as follows: qHTS assay to identify small molecule agonists of the progesterone receptor (PR) signaling pathway - cell viability counter screen (AID 1346799; calls by dose curve; note: nearly all actives have a fitted effect of over 45% in size). To be noted: PR-UAS-bla HEK293T viability, CellTiter-Glo luminescence, 16 h; series mostly up to 92.4 µM. In short, it runs like this: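 Cells (PR-UAS-bla HEK293T) are plated at 3,000/well in 2% charcoal-stripped FBS medium, rested 6 hr, dosed and incubated 16 hr at 37C. CellTiter-Glo is then added and luminescence measured after 30 min at room temperature.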

Assay [5] can be described thus: qHTS assay to identify small molecule agonists of the TGF-beta/Smad signaling pathway - cell viability counter screen (AID 1346829). Note: top concentration of the series differs between compounds; nearly all actives have a fitted effect of over 45% in size. To be noted: SBE-bla HEK293T viability, CellTiter-Glo luminescence, 5 h; series mostly up to 76.8 µM. In short, it runs like this:
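In parallel with the Smad reporter read, viability of HEK 293T cells stably carrying SBE-bla is quantified by ATP luminescence following 5 hr compound treatment.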

Assay [6] is described as follows: qHTS assay to identify small molecule agonists of the TGF-beta/Smad signaling pathway (AID 1346859; active = well fitted activation curve with a large enough effect in the signal ratio in the repeat runs, not every such curve was filed as active; the % refers to the signal ratio). The settings on record: SBE-bla HEK293T, TGF-beta/Smad beta-lactamase reporter, 5 h; series mostly up to 76.8 µM. In short, it runs like this:
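Reporter line: HEK 293T with stably integrated SBE-controlled beta-lactamase. Compound exposure lasts 5 hr at 37 C and 5% CO2; substrate loading follows for 2 hr at room temperature, with emission read at 460 and 530 nm.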

The target of assay [7] is Thyrotropin-releasing hormone receptor (Homo sapiens) (UniProt P34981). The assay can be described thus: qHTS assay to identify small molecule antagonists of the thyrotropin-releasing hormone receptor (TRHR) signaling pathway (AID 1346877; active = well fitted inhibition curve with a large enough effect in the repeat runs, not every such curve was filed as active). The settings on record: TRHR-HEK293, TRH-induced calcium fluorescence, antagonist mode; series mostly up to 51.3 µM. The method in brief: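 Human TRHR in HEK293 cells; inhibition of the intracellular calcium rise triggered by 1 nM TRH was followed by fluorescence over 3 min. Compounds were run at 15 concentrations, three replicates each.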
Thyrotropin-releasing hormone receptor (Homo sapiens), sequence (P34981 whole entry, looked up): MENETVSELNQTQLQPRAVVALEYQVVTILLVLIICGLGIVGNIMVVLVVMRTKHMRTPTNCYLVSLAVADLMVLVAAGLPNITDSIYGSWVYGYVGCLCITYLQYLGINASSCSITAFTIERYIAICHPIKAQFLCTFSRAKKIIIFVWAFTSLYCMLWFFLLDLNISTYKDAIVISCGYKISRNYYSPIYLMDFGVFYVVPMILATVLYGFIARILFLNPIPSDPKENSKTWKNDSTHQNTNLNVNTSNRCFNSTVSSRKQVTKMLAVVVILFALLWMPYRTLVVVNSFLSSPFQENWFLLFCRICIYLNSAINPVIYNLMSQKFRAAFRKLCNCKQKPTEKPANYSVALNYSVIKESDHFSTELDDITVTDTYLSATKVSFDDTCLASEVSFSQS

The target is the same in assay [8]. The assay can be described thus: qHTS assay to identify small molecule agonists of the thyrotropin-releasing hormone receptor (TRHR) signaling pathway (AID 1346891; calls by dose curve;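 note: HEK293 cells expressing TRHR with calcium dye readout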). To be noted: TRHR-HEK293 calcium fluorescence, agonist mode; series mostly up to 57.6 µM. The method in brief:
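Cells: TRHR-Hek293, seeded and incubated 18 h. Dye loading: 2 h at 37 °C. Compound added from DMSO stock by pin tool. Read-out: kinetic calcium fluorescence over 3 min.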

The nature of assay [9]: qHTS assay to identify small molecule antagonists of the TGF-beta/Smad signaling pathway - cell viability counter screen (AID 1346824). Note: nearly all actives have a fitted effect of over 50% in size. To be noted: SBE-bla HEK293T viability, CellTiter-Glo luminescence; series mostly up to 76.8 µM. In short, it runs like this: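 SBE-bla HEK 293T cells were plated overnight at 37 C, then given compounds in DMSO plus TGF-beta1 (added as 0.25 ng/mL solution) for 5 hr. After the bla read, CellTiter-Glo was added to the same wells and luminescence read after 30 min at room temperature.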

Assay [10] is described as follows: Human pregnane X receptor (PXR) small molecule agonists, qHTS cell viability counter screen (AID 1346977). Note: nearly all actives have a fitted effect of over 50% in size. To be noted: PXR-Luc HepG2 viability, CellTiter-Fluor, 24 h; series mostly up to 92.4 µM. In short, it runs like this:
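Cytotoxicity counter screen run in the same wells as the PXR luciferase assay, using PXR-Luc HepG2 cells in charcoal-stripped serum medium. Viability: CellTiter-Fluor fluorescence after 24hr compound treatment.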

Results filed as inconclusive are left out. The source made the active and inactive calls. Unless noted, calls come from the whole dose curve; as a rule, active = well fitted curve in the direction sought with a large enough effect in the repeat runs; inconclusive = weak or mixed curves; inactive = no such curve, though single readings can be large; an effect the other way counts as inactive or inconclusive.

Progesterone receptor (Homo sapiens), sequence (P06401 whole entry, looked up): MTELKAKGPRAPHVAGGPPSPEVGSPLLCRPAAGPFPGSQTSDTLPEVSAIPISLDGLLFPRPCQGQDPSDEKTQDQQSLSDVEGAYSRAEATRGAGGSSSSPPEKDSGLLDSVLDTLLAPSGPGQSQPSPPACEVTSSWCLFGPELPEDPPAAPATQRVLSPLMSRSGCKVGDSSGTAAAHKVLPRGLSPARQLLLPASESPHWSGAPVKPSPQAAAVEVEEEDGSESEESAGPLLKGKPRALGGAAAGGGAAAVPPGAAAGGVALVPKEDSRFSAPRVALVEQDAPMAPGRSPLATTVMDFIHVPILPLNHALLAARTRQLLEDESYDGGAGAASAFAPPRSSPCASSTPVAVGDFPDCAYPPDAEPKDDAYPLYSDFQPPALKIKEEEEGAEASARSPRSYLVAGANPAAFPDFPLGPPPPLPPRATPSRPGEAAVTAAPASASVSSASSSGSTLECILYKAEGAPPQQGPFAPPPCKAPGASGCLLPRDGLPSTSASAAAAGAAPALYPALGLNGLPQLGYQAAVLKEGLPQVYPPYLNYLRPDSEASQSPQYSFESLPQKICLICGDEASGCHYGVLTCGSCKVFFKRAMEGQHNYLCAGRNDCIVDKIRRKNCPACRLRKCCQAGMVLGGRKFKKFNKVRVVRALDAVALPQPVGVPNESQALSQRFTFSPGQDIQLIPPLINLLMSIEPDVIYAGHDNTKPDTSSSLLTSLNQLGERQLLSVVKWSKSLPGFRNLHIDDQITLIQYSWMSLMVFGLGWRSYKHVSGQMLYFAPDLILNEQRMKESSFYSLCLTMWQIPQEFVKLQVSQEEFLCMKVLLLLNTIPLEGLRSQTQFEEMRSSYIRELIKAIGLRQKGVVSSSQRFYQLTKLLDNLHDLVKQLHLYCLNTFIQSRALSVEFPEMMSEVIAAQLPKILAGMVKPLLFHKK

Regarding `CN1CCC(N(Cc2ccccc2)c2ccccc2)CC1`, the Potency result in [1], in assay [2], in assay [3] and in assay [4] was “inactive” throughout. The compound was classed as inactive in [5], in assay [6], in [7] and in assay [8].
As to `CC(C)(C)OC(=O)c1ncn2c1[C@@H]1CCCN1C(=O)c1c(Br)cccc1-2`, the Potency entry in [1], in assay [2], in assay [3], in assay [4], in assay [9] and in assay [10] was “inactive” in each case. The outcome in assay [5], in [7] and in assay [8] was inactive.
Turning to `CC1CN1P(=O)(N1CC1C)N1CC1C` (centres undefined), the Potency result in assay [1], in assay [2], in assay [3], in assay [9] and in [10] was “inactive” throughout. Further, the result in assay [5], in [6], in assay [7] and in assay [8] was inactive.
Consider `CCC(C)n1c(=O)[nH]c(C)c(Br)c1=O` (centres undefined), for which the Potency entry in assay [1], in assay [2], in assay [3], in assay [9] and in assay [10] was “inactive” throughout. The outcome in assay [5], in assay [6], in [7] and in [8] was inactive.
For the compound `Cc1nc(N)nc(N)n1`, the Potency entry in assay [1], in [2], in assay [3], in assay [4] and in assay [10] was “inactive” throughout. For the same compound, the call in [5], in [6], in assay [7] and in [8] was inactive.
Regarding `CC(C1CC1)C(O)(Cn1cncn1)c1ccc(Cl)cc1` (centres undefined), the Potency result in assay [1], in assay [3] and in assay [10] was “inactive” throughout. Also, the Potency in assay [2] was 48.3 µM (active). Further, the call in assay [5], in [6], in [7] and in [8] was inactive.
`CC(=O)[C@H]1CC[C@H]2[C@@H]3CC[C@H]4C[C@H](O)CC[C@]4(C)[C@H]3C(=O)C[C@]12C`: the Potency result in assay [1], in assay [3], in assay [4], in assay [9] and in assay [10] was “inactive” each time. Moreover, the outcome in assay [5], in [6], in assay [7] and in assay [8] was inactive.
Regarding `CCCCOC(=O)[C@@H](C)Oc1ccc(Oc2ccc(C#N)cc2F)cc1`, the Potency result in assay [1], in assay [3], in assay [4], in assay [9] and in assay [10] was “inactive” each time. In addition, the outcome in [5], in [7] and in assay [8] was inactive.
Regarding `CNNC`, the Potency result in [1], in assay [3], in [4], in assay [9] and in assay [10] was “inactive” throughout. The compound was classed as inactive in assay [5], in [6], in assay [7] and in [8].
As for `CCC/C(=N\OCC)C1=C(O)CC(CC(C)SCC)CC1=O` (centres undefined), the Potency result in assay [1], in assay [3], in assay [4], in assay [9] and in assay [10] was “inactive” throughout. The compound was classed as inactive in [5], in assay [6], in assay [7] and in assay [8].
Consider `CCOP(=S)(OCC)SCSP(=S)(OCC)OCC`, for which the Potency result in assay [1], in assay [3], in assay [4] and in assay [9] was “inactive” each time. Moreover, the call in [5], in assay [6], in assay [7] and in [8] was inactive.
As to `CNC(=O)N(C)c1nc2ccccc2s1`, the Potency entry in assay [1], in assay [3], in assay [4], in assay [9] and in assay [10] was “inactive” in each case. Further, the compound was called inactive in [5], in assay [6] and in assay [8].
Turning to `Clc1cccc(N2CCNCC2)c1`, the Potency result in assay [1], in assay [2], in assay [9] and in [10] was “inactive” each time. In addition, the call in assay [5] and in assay [6] was inactive.
